Assay results published in PubChem BioAssay AID1566 (Sanford-Burnham Center for Chemical Genomics, 2009).
About 1,800 (0.62%) of roughly 290,000 compounds were called active. Many of the other results were omitted from the sample, so actives are more common in it than they were. Unmarked numbers belong to inactive results. Rule as the data show it: active = inhibition above about 50%; inactive = the rest.

Experiment: inhibition of NOD2-driven NF-kB reporter – cell-based, luminescence, uHTS, HEK293 (AID 1566)
Settings: HEK293 NOD2/NF-kB luciferase reporter, at 4 µM, active compounds read high
For CCOc1ccc(-c2cc(C)[n+](CCc3ccc(OC)c(OC)c3)c(-c3ccc(OCC)cc3)c2)cc1, the inhibition was 58.6% (active).
In the case of CCOc1ccc(-n2c(-c3cccs3)nc3ccccc3c2=O)cc1, the inhibition is reported as 21.3%.
In the case of CCCC1COC(Cn2cncn2)(c2ccc(Cl)cc2Cl)O1 (stereo unspecified), the inhibition is reported as 5.9%.
In the case of O=C(Nc1ccc(OC(=O)N2CCCCC2)cc1)N1CCOCC1, the inhibition is reported as 62.5% (active).
CCn1c(O)c(C=Nc2ccc(N3CCOCC3)cc2)c(=O)n(CC)c1=S gave an inhibition of 22.7%.
Work on O=c1c2ccccc2nc(/C=C/c2ccc(O)cc2)n1-c1ccccc1O yielded an inhibition of -2.5%.
C[n+]1c2ccccc2nc2ccc(NCCO)cc21 gave an inhibition of 41.7%.
Compound CC(C)CNP(=S)(c1ccccc1)C(C)(C)C (stereo unspecified) has an inhibition of 10.7%.
Compound Cn1cccc1CN1CCN(C(=O)COc2ccccc2)CC1 has an inhibition of 16.7%.
Cc1c(C(=O)Nc2ccccc2)cc(-c2ccccc2)n1CCCN1CCOCC1 gave an inhibition of 8.6%.
O=c1[nH]c(=O)n(CCC2=CCCCC2)c(O)c1/C=N/Nc1ccccc1 showed an inhibition of 15.6%.
For COc1ccc(-c2cc(=NCCCCCC(=O)O)c3cc(C)ccc3o2)cc1, the inhibition was -4.2%.
Cc1nn(Cc2ccccc2Cl)c(C)c1C(=O)NC1CCCc2ccccc21 (stereo unspecified) showed an inhibition of 20.5%.
Cc1ccc(N2C(=O)NC(=O)/C(=C\c3ccc([N+](=O)[O-])o3)C2=O)cc1 gave an inhibition of 10.6%.
With CCn1nc(-c2cccs2)nc2c(=O)n(C)c(=O)nc1-2 the inhibition was 72.1% (active).
With CN1CC(C(=O)c2ccc([N+](=O)[O-])cc2)C(c2ccc(Cl)cc2)C1 (stereo unspecified) the inhibition was 16.2%.
C=C(CO)CC1CC(O)[C@]2(C)OC3CC4OC5C[C@]6(C)O[C@]7(C)CCC8OC9C[C@]%10(C)OC%11C(C)=CC(=O)OC%11CC%10OC9C[C@@H](C)C8OC7CC6O[C@]5(C)C/C=C\C4OC3CC2O1 (stereo partly specified) gave an inhibition of 4.7%.
Compound CC(C)CCOP(N)(=O)Oc1ccccc1 (stereo unspecified) has an inhibition of -6.2%.
For O=C(c1cc(C(=O)NCc2ccccc2)c(=O)n(Cc2ccccc2)c1)c1cc(Br)ccc1O, the inhibition was 2.5%.
CC12CC[C@H]3[C@@H](CCC4(O)C[C@H](O)CCC34/C=N/NC(=O)c3ccccc3Cl)C1(O)CCC2C1=CC(=O)OC1 (stereo partly specified) gave an inhibition of 25.4%.
Cc1ccsc1-c1nc(CSCC(=O)N2CCC3(CC2)OCCO3)c(C)o1 showed an inhibition of 11.3%.
With O=c1cc(CN2CCNCC2)nc2sccn12 the inhibition was 8.2%.
With C[C@H]1C[C@@H](C)C(=O)[C@@H]([C@H](O)CC2CC(=O)NC(=O)C2)C1 the inhibition was 73% (active).
With C=C(C=O)C[C@@H]1C[C@H](O)C2OC3C[C@]4(C)OC5/C=C\CC6OC7C(CC=CCC6OC5CCCC4OC3CC2O1)OC1CC2OC3CC(=O)OC3C[C@@H](C)C[C@@]2(C)OC1C[C@@H]7C (stereo partly specified) the inhibition was 58.2% (active).
In the case of C[C@H]1O[C@@H](OC2CC[C@]3(C=O)[C@H]4CC[C@]5(C)[C@@H](C6=CC(=O)OC6)CC[C@]5(O)[C@@H]4CC[C@]3(O)C2)CC2OC(C)(C)OC21 (stereo partly specified), the inhibition is reported as 73% (active).
Compound CC(C(=O)c1ccc(Cl)cc1Cl)n1cncn1 (stereo unspecified) has an inhibition of -37.6%.
For CC(=O)OC1CC[C@]2(C#N)[C@H]3CC[C@]4(C)[C@H](C5C=CC(=O)O5)CCC4(O)C3CCC2(O)C1 (stereo partly specified), the inhibition was 75% (active).
O=[N+]([O-])c1ccccc1CN1CC=C(c2ccc(F)cc2)CC1 gave an inhibition of -15.5%.
CCOC(=O)C1=CC(=C2C(=O)N(CC)C(=S)N(CC)C2=O)c2ccccc2O1 gave an inhibition of 18.1%.
With Cc1ccc2cccc(OC(=O)N(C)c3ccccc3)c2n1 the inhibition was 5.1%.
With Cc1oc(-c2cccs2)nc1CSCC(=O)N1CCC2(CC1)OCCO2 the inhibition was 57.1% (active).
For CC1C(OC(=O)CCC(=O)NC(C)(C)CO)O[C@H]2OC3(C)CC[C@H]4[C@H](C)CCC1C24OO3 (stereo partly specified), the inhibition was 64.5% (active).
Compound COc1ccc(C2=NS(=O)(=O)N(C)C(C(=O)N3CCC4(CC3)OCCO4)=C2)cc1OC has an inhibition of 8.1%.
Work on CCOc1ccc(-c2cc(C)[n+](CCO)c(-c3ccc(OCC)cc3)c2)cc1 yielded an inhibition of 0.3%.
C=C(CC1CC(O)[C@]2(C)OC3CC4OC5C[C@]6(C)O[C@]7(C)CCC8OC9C[C@]%10(C)OC%11C(C)=CC(=O)OC%11CC%10OC9C[C@@H](C)C8OC7CC6O[C@]5(C)C/C=C\C4OC3CC2O1)C(=O)O (stereo partly specified) showed an inhibition of 12.8%.
For O=c1[nH]c(=O)n(CCC2=CCCCC2)c(O)c1/C=N/Nc1cccc2ccccc12, the inhibition was 33.9%.
With CC1CCCN(c2ccc(C(=O)N3CCC4(CC3)OCCO4)cc2[N+](=O)[O-])C1 (stereo unspecified) the inhibition was 15.8%.
In the case of CC12CC[C@H]3[C@@H](CCC4(O)C[C@H](O)CCC34/C=N/NC(=O)c3ccccc3O)C1(O)CCC2C1=CC(=O)OC1 (stereo partly specified), the inhibition is reported as 17.2%.
Cc1nc2ccc(Cl)cc2c(=O)n1-c1cccc(Cl)c1 gave an inhibition of -2.1%.
With C[C@@H]1CC[C@H]2[C@@H](C)C(=O)O[C@@H]3O[C@@]4(C)CC[C@@H]1[C@]32OO4 the inhibition was 9%.
O=C(c1ccc(N2CCCCC2)c([N+](=O)[O-])c1)N1CCC2(CC1)OCCO2 gave an inhibition of 9.1%.
Work on C=CCn1c(O)c(/C(C)=N/NC(=S)Nc2ccccc2)c(=O)[nH]c1=O yielded an inhibition of 10.8%.
Work on COc1cc2c(cc1OC)C(C(=O)N(C)C1CCCCC1)C1CCCCN1C2=O (stereo unspecified) yielded an inhibition of 9.9%.
Compound O=C(CCNC(=O)N1C[C@H]2C[C@@H](C1)c1cccc(=O)n1C2)Nc1cccc(Cl)c1 has an inhibition of 13.1%.
CC12CC[C@H]3[C@@H](CCC4(O)C[C@H](O)CCC34/C=N/NC(=O)c3ccc(O)cc3)C1(O)CCC2C1=CC(=O)OC1 (stereo partly specified) gave an inhibition of 9.1%.
In the case of CCCCn1c(=O)c(C(=O)Nc2ccccc2N)c(O)c2ccccc21, the inhibition is reported as 2.4%.
